# Source: PubChem (several laboratories)
# L major viab: inhibitors of Leishmania major promastigote growth. Leishmania major promastigotes, resazurin fluorescence viability. inhibition, % at 10 µM. 200,000 tested, 9% active. AID 1063; in the data active means inhibition above about 50%;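 further: promastigotes grown with compound for 44 hours at 28 °C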
# WT yeast gro inh: growth inhibition of WT yeast, mitochondrial fusion screen | inhibition, % at 10 µM | 190,000 tested, 2.1% active | mitochondrial fusion phenotypic screen, WT strain; in the data active means inhibition above about 58%; tested in S. cerevisiae
# Arbovirus inh: blocks arbovirus infection; arbovirus infection cell-based antiviral screen; inhibition, % at 10 µM; 200,000 tested, 0.37% active; AID 1251; in the data active means inhibition above about 30%
# CHOP inhibitor: CHOP inhibition in unfolded protein response; CHO-K1 CHOP-promoter luciferase, tunicamycin-induced, 15-18 h; AID 2732; inhibition, % at 10 µM; 220,000 tested, 3.8% active;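 active means compounds that reduced the stress-induced luciferase reporter signal by more than about 70% of percent inhibition, limit read from the data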;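 further: 0% = tunicamycin plus vehicle and 100% = wells without tunicamycin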
# Active calls of the source: *; nt = no result shown. This is a sample that favours compounds with a hit; in the whole collection about 12% have one here.
SMILES,L major viab,WT yeast gro inh,Arbovirus inh,CHOP inhibitor
O=C(CSc1nc2ccc(Cl)cc2[nH]1)NC1CCCc2ccccc21 (stereo not given),9,11,2,7
CC(C)(C)c1cc(C(=O)N/N=C/c2ccc(F)cc2)n(-c2ccccc2)n1,30,22,-8,42
CCC(=O)OCc1c(C(F)(F)F)nn(C)c1Sc1ccc(Cl)cc1,-2,41,9,79*
CC1(C)CC(=O)c2sc(NC(=O)CCS(=O)(=O)c3ccccc3)nc2C1,78*,-17,-41,-16
COc1ccc(-n2c(=O)c(CCC(=O)N(C)Cc3ccccc3C)nc3ccccc32)cc1,66*,35,10,29
COc1ccc2ccc3c(c2c1)N=C[C@]1(O3)N(C)c2ccccc2C1(C)C,16,75*,13,46
O=S(=O)(c1cnccc1N1CCN(/N=C/c2ccc(Cl)cc2)CC1)N1CCCCC1,79*,-8,3,19
O=C(Nc1ccc(Cc2ccncc2)cc1)c1cccc([N+](=O)[O-])c1,74*,16,-6,-21
COc1ccc(NC(=O)Nc2ccccc2OC)cc1,2,20,-7,37
CCN1CCN(c2ccc(NC(=O)CCc3c(C)nc4c(-c5ccc(F)cc5)c(C)nn4c3C)cc2)CC1,99*,22,-24,-27
O=C(NC(=S)Nc1ccc(N2CCOCC2)cc1)c1ccc2c(c1)OCCO2,2,6,3,5
CC(=O)Nc1ccc(S(=O)(=O)N2CCCCC2c2cccnc2)cc1 (stereo not given),3,4,-1,15
COc1ccc(OC)c(NC(=O)CC2SC(=Nc3ccc(F)cc3)N(CCC3=CCCCC3)C2=O)c1 (stereo not given),55*,29,5,15
O=S(=O)(c1ccc(Br)cc1)c1cnc2ccccc2n1,84*,-3,6,-7
C=C(C)COc1ccc2c(C)c(C)c(=O)oc2c1OCC(=C)C,0,nt,5,66
COc1nc(Nc2cccc(C)c2)nc(N2CCCCC2)n1,25,36,4,71*
O=c1cc(-c2ccc([N+](=O)[O-])cc2)c2ccc(O)cc2o1,-10,-5,6,27
COc1ccccc1-n1cnc2cc(NCc3cccs3)ccc21,96*,nt,-20,nt
O=c1[nH]c(CN2CCN(S(=O)(=O)/C=C/c3ccccc3)CC2)nc2cc(Cl)ccc12,nt,nt,nt,24
O=C(CNCC1CCCCC1)Nc1cccc(S(=O)(=O)N2CCOCC2)c1,79*,-6,5,1
COc1ccc(OC)c(-c2csc(NC(=O)CSc3ccccc3)n2)c1,77*,44,-2,43
COc1cccc(-c2nc(NCC3CCCO3)c3ccccc3n2)c1O (stereo not given),35,1,-29,26
COc1cccc(CC2(CO)CCCN(Cc3ccc(CO)o3)C2)c1 (stereo not given),3,2,-5,-1
C=CCN1C=C/C(=C\C=C(C#N)C#N)c2ccccc21,70*,44,-8,19
NC(=O)C(c1ccc(Cl)cc1Cl)c1ncc(C(F)(F)F)cc1Cl (stereo not given),-1,22,-4,32
SMILES,L major viab,WT yeast gro inh,Arbovirus inh,CHOP inhibitor
CC(=O)OCc1c(F)c(F)c(-n2nc(C)cc2C)c(F)c1F,0,22,6,9
NCCOc1ccc(C2CCCCC2)cc1,100*,16,6,7
CSc1nc(N)nc(C2CC2)n1,nt,nt,nt,13
COCCNC(=O)c1cccc(Nc2nc(-c3ccccc3)c3cc(Cl)ccc3n2)c1,10,61*,-24,82*
O=C(O)C1CC(=O)N(CCc2ccccc2)C1 (stereo not given),-3,nt,0,3
N[C@H](CCC(=O)NCS(=O)(=O)O)C(=O)O,nt,nt,nt,2
C[C@@H]1NC(=O)[C@H](CCCN=C(N)N)NC(=O)c2cc([N+](=O)[O-])cc(I)c2OCC[C@@H](C(=O)NC(CC(=O)O)C(N)=O)NC1=O (stereo not given in full),-5,-2,-8,-8
Cc1cccc(N2CCN(CC(=O)Nc3ccccc3[N+](=O)[O-])CC2)c1C,-5,15,8,77*
COc1ccc(C(CC(=O)Nc2cc(OC)cc(OC)c2)n2cccc2)cc1 (stereo not given),96*,9,-11,-2
C=CCNCCOc1ccc(C)cc1[N+](=O)[O-],-6,-18,-7,8
CCCCCCCC(=O)N/N=C/c1ccncc1,nt,nt,nt,1
CC(C)OCCCn1c(=N)c(C(N)=S)cc2c(=O)n3ccccc3nc21,100*,-7,-10,-18
Fc1cc(Cl)ccc1NC(=S)NCCN1CCOCC1,11,-10,10,18
COc1ccccc1-c1nc2n(n1)C(c1cccs1)C(C(=O)Nc1cccnc1)=C(C)N2 (stereo not given),99*,-2,-2,14
Cc1ccc(S(=O)(=O)N2CCC(=O)N(C(COCc3ccc(Cl)cc3)Cc3ccccc3)CC2)cc1 (stereo not given),34,27,-13,33
CC(C)Nc1nc(Oc2cccc(Cl)c2Cl)cc(C(F)(F)F)n1,0,87*,9,75*
O=C(Nc1ccc2c(c1)OCO2)Nc1ccc(Cl)cc1Cl,3,-5,-12,91*
C=CCc1cc(Cl)ccc1OCCNCCN1CCOCC1,95*,20,-31,13
COC(C#CCCN(C)C)(c1ccccc1)c1ccccc1,100*,-4,-13,39
O=C(CN1CCC(C(=O)c2ccc(F)cc2)CC1)Nc1ccc(F)cc1,6,6,-7,28
COc1cc(NS(=O)(=O)c2ccc(Br)cc2)c(OC)cc1NC(=O)c1ccco1,91*,8,-5,57
CCCNC(=O)c1c(N)n(-c2ccc3c(c2)OCO3)c2nc3ccccc3nc12,-3,nt,-26,80*
Nc1nc(Nc2ccc(Cl)cc2)nc2ccccc12,93*,nt,-33,64
c1ccc2oc(-c3ccc(Nc4nc(N5CCCC5)nc(N5CCOCC5)n4)cc3)nc2c1,16,8,1,14
CC(C)C[C@H](NC(=O)c1nc[nH]c1C(=O)N1CCc2ccccc2C1)C(=O)OCc1ccccc1,nt,nt,nt,92*
SMILES,L major viab,WT yeast gro inh,Arbovirus inh,CHOP inhibitor
O=C(O)c1ccc(Nc2nc3c(s2)CCCC3)cc1,7,-42,2,91*
O=C(c1n[nH]c2ccccc12)N1CCN(S(=O)(=O)c2ccc3ccccc3c2)CC1,55*,77*,9,30
CCn1c(SCC(=O)c2ccccc2)nc2sc3c(c2c1=O)CCN(C)C3,nt,nt,nt,18
O=C(CCN1C(=O)/C(=C/C=C/c2ccccc2)SC1=S)Nc1ccccn1,6,1,-2,85*
CC(C)c1ccc2[nH]c3nc(SCC(=O)N4CCOCC4)nnc3c2c1,12,6,-4,-6
O=S(=O)(c1ccc(N=C2NN=C(c3cc(F)ccc3F)CS2)cc1)N1CCOCC1,16,31,-14,39
CCOC(=O)c1c(N2C(=O)Nc3cc(Cl)c(Cl)cc3N2O)sc2c1CCCCC2,-8,-61,7,-6
COc1ccc(N2CCN(C(=O)Nc3cccc(C(F)(F)F)c3)CC2)cc1,3,6,-8,23
Cc1c(C(=O)Nc2ccncc2)sc2nc(-c3ccccc3)cn12,76*,15,3,69
